Source: PubChem BioAssay (National Center for Advancing Translational Sciences (NCATS))
JMJD2A Tudor = inhibitors of human JMJD2A Tudor domain; AlphaScreen JMJD2A-Tudor / H3K4me3 peptide binding; Potency, µM (series often up to 114 µM), hits mostly inhibitors; 390,000 compounds, 4.4% hits; note: nearly all actives have a fitted effect of over 50% in size
PLK1 PBD block = blocks phosphopeptide binding to human PLK1 polo-box domain | 360,000 compounds, 2.8% hits | Plk1 PBD binding of FITC phosphopeptide, fluorescence polarization | Potency, µM, hits mostly inhibitors; note: series mostly up to about 57 µM; nearly all actives have a fitted effect of over 65% in size
BAZ2B block = BAZ2B (human) inhibition. Q9UIF8. AlphaScreen BAZ2B-H3K14Ac peptide displacement. Potency, µM (highest dose often 114 µM), actives largely listed as inhibitors. 360,000 compounds, 4.4% hits. AID 504333; note: nearly all actives have a fitted effect of over 60% in size
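AlphaScreen displacement: compounds (up to 110uM) incubated 30 min at room temperature with a preformed 50 nM BAZ2B/50 nM biotinylated H3K14Ac peptide complex in PBS pH 7.4 with Tween-20. Donor and acceptor beads at 10 ug/mL final added, 20 min light-protected before reading.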
ALOX12 inh = ALOX12 (human) lipoxygenase inhibition | P18054 | purified 12hLO, xylenol orange hydroperoxide absorbance | Potency, µM (highest dose often 108 µM), most hits filed as inhibitors | 580,000 compounds, 1.1% hits
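Hydroperoxide product was detected by ferrous iron/xylenol orange as the 573 to 405 nm absorbance ratio. Arachidonic acid at 40 uM (final) was turned over for 30 min at room temperature by 150 nM human 12hLO, pH 7.0 Hepes buffer, after 15 min compound preincubation.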
HP1b binding inh = inhibitors of HP1-beta chromodomain binding to methylated histone tails. P83916. AlphaScreen HP1-beta / biotin-H3K9me3 peptide binding. Potency, µM (series often up to 114 µM), actives largely listed as inhibitors. 390,000 compounds, 0.56% hits; note: nearly all actives have a fitted effect of over 70% in size
Target sequence (P83916 whole entry, looked up): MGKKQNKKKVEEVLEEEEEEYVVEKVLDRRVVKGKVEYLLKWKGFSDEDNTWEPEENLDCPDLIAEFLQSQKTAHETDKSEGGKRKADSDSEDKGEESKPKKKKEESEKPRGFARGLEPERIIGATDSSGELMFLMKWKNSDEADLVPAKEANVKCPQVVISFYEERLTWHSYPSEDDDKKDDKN
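Compound inhibition of the preformed complex between 50 nM HP1-beta and 50 nM biotinylated H3K9me3 peptide was read by AlphaScreen. Buffer was PBS pH 7.4 with 0.01% Tween-20. Incubations ran 30 min at room temperature, with 10 ug/mL donor/acceptor beads.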
G9a inh = blocks human histone lysine methyltransferase G9a | Potency, µM (top dose mostly 102 µM), actives largely listed as inhibitors | AID 504332 | 350,000 compounds, 8.8% hits | G9a H3K9 monomethylation, AlphaScreen, 2 h; note: nearly all actives have a fitted effect of over 75% in size
Target sequence (Q96KQ7 913-1193 limits assumed): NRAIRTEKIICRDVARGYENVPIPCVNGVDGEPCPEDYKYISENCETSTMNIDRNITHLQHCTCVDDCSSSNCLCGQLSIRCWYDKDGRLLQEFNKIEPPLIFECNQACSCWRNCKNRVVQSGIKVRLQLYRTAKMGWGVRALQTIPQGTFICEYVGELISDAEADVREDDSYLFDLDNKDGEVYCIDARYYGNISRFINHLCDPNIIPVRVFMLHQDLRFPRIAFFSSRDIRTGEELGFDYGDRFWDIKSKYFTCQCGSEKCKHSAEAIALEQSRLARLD
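Readings reflect AlphaScreen signal from monomethyl-H3K9 antibody detection. HMT at 20 nM; substrate b-H3K9 500 nM; cofactor SAM 20 uM; 2 h RT reaction; compounds tested as titrations in qHTS with 15 min preincubation.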
Of the large screens only hits and unclear results are named; the others gave an inactive call. Shown are actives, neighbours in structure and some others; about 9% of the full set was active somewhere. Calls come from the whole dose curve; as a rule, active = well fitted curve in the direction sought with a large enough effect; inconclusive = small, poorly fitted or top-dose-only effect, or another doubt; inactive = no such curve, though single readings can be large; an effect the other way counts as inactive or inconclusive.

Oc1ccc(CCc2n[nH]c(=S)n2-c2ccc(F)cc2)cc1	JMJD2A Tudor 25µM, ALOX12 inh 25µM, G9a inh 6.3µM
Cc1c(CC(=O)NCC(=O)O)c(=O)oc2cc3oc4c(c3cc12)CCCC4	none
COc1ccc(C(=O)NCC(=O)OCC(=O)N(C)c2ccccc2)cc1	none
CSc1ccc(C(=S)N2CCCC2)cc1	PLK1 PBD block inconclusive, HP1b binding inh inconclusive, G9a inh 32µM
Cc1cnc(C(=O)Nc2nnc(C3CC3)s2)cn1	BAZ2B block inconclusive, ALOX12 inh inconclusive, G9a inh 5.62µM
NC(=O)c1ccc(-n2nnnc2SCC(=O)Nc2ccccc2-c2ccccc2)cc1	none
COc1ccc(/C=C/C(=O)c2c(C)cc(C)[nH]c2=O)c2ccccc12	G9a inh inconclusive
COc1ccccc1N(C)S(=O)(=O)c1ccc(C(=O)OCC(=O)NCC(F)(F)F)cc1	none
COc1ccc(-c2noc(-c3nnn4c3COC(c3ccc(C)cc3C)C4)n2)cc1 (stereo unspecified)	none (no result: JMJD2A Tudor, PLK1 PBD block, BAZ2B block, HP1b binding inh, G9a inh)
O=C(NCC1CC1)c1ccc(-n2ccnc2)c2ccoc12	ALOX12 inh 10µM (no result: JMJD2A Tudor, BAZ2B block, HP1b binding inh, G9a inh)
CC(=O)c1ccc(Sc2ccccc2)c([N+](=O)[O-])c1	JMJD2A Tudor inconclusive, BAZ2B block inconclusive, HP1b binding inh inconclusive, G9a inh 22µM
Cn1cnc(S(=O)(=O)Nc2cc(-c3ccc(Cl)cc3)nn2C)c1	G9a inh 50µM
CCOC(=O)c1ccc(-n2c(CN3CCOCC3)nc3ccc([N+](=O)[O-])cc3c2=O)cc1	G9a inh 45µM
CC(=O)Nc1ccc(NC(=O)CC2Sc3ccccc3NC2=O)cc1 (stereo unspecified)	G9a inh inconclusive (no result: PLK1 PBD block)
Cc1onc(-c2c(Cl)cccc2Cl)c1C(=O)N1CCOCC1	BAZ2B block 79µM
COc1cc(OC)c(OC)cc1/C=N/NC(=O)c1cccc(S(=O)(=O)N2CCOCC2)c1	G9a inh inconclusive
COc1ccc(NC(=O)Nc2nnc(C)s2)cc1	none (no result: PLK1 PBD block)
Cc1noc(-c2cccc(OC3CN(C(=O)Cc4ccccc4)C3)c2)n1	none (no result: JMJD2A Tudor, PLK1 PBD block, BAZ2B block, HP1b binding inh, G9a inh)
CCOc1ccc(-c2cc(-c3nc(-c4ccc(OC)c(OC)c4)no3)[nH]n2)cc1	none (no result: PLK1 PBD block)
CC(Nc1ccc(S(=O)(=O)N2CCN(C)CC2)cc1[N+](=O)[O-])c1ccccc1 (stereo unspecified)	JMJD2A Tudor inconclusive, BAZ2B block inconclusive, ALOX12 inh inconclusive, G9a inh 40µM
CCn1cc(C(=O)OC)c(=O)c2ccc(C)nc21	none
COc1ccc(CNC(=O)COC(=O)c2cncc(Br)c2)cc1	G9a inh 39.8µM
Cc1ccccc1-n1nc2c(c1NC(=O)c1cccc(F)c1)CS(=O)C2 (stereo unspecified)	G9a inh 50µM
COc1cc(Cl)c(C)cc1NC(=O)c1cc2c(=O)oc3ccccc3c2s1	none (no result: PLK1 PBD block)
Cc1cccc(C)c1-n1nnnc1C(c1ccnc2ccccc12)N1CCN(C(=O)OCc2ccccc2)CC1 (stereo unspecified)	none (no result: JMJD2A Tudor, BAZ2B block, HP1b binding inh, G9a inh)
Cc1noc(NS(=O)(=O)c2ccc(NC(=O)CSc3nc4ccccc4s3)cc2)c1C	JMJD2A Tudor inconclusive, PLK1 PBD block 17µM, ALOX12 inh inconclusive, G9a inh 8.9µM
CCOC(=O)c1ccccc1NC1c2ccccc2C(=O)N1C1CCN(C(=O)OCC)CC1 (stereo unspecified)	G9a inh 40µM
COc1nc(-c2ccccc2)ccc1-c1noc(-c2ccco2)n1	JMJD2A Tudor 50µM, ALOX12 inh 20µM, HP1b binding inh inconclusive, G9a inh inconclusive
O=C(OC1CCOC1=O)c1cccc(S(=O)(=O)Nc2cccc(Cl)c2)c1 (stereo unspecified)	ALOX12 inh inconclusive
COc1ccc(C(=O)Nc2cccc(-c3nc4cccnc4s3)c2C)c(OC)c1	JMJD2A Tudor inconclusive, G9a inh 11µM (no result: PLK1 PBD block)
O=C(NC(=S)Nc1cc(Cl)ccc1O)c1cccc(Br)c1	PLK1 PBD block inconclusive, G9a inh 70.8µM
CC(/C=N/N1CCN(c2ccc(C)cc2)CC1)=C\c1ccccc1	none
Nc1ccc(Oc2ccccc2-c2ccccc2)cc1	JMJD2A Tudor 50µM, ALOX12 inh inconclusive, HP1b binding inh inconclusive (no result: BAZ2B block, G9a inh)
CC(C)C(=O)NC(c1ccc(N(C)C)cc1)c1c(O)ccc2ccccc12 (stereo unspecified)	G9a inh 2.2µM
COc1ccc(C(=O)Oc2c(Sc3ccccc3)c(C)nn2-c2ccccc2)cc1OC	G9a inh inconclusive (no result: PLK1 PBD block)
O=C(NCCC1=CCCCC1)Nc1ccc2nsnc2c1	ALOX12 inh inconclusive, G9a inh 40µM
Cc1nnc(NC(=O)c2cccc(S(=O)(=O)N3CC(c4ccccc4)CC3=O)c2)s1 (stereo unspecified)	G9a inh 50µM
C=CCNC(=S)NNC(=O)CSc1nc2ccccc2s1	G9a inh 28µM
CCN(C(=O)CCNC(=O)c1cccc(C)c1)C12CC3CC(CC(C3)C1)C2	none (no result: JMJD2A Tudor, PLK1 PBD block, BAZ2B block, HP1b binding inh, G9a inh)
CCCCn1c(-c2cccnc2)n[nH]c1=S	JMJD2A Tudor 8.91µM, G9a inh 25.1µM
O=C(O)CC(NCc1ccco1)C(=O)OCC1CCCO1 (stereo unspecified)	JMJD2A Tudor inconclusive, BAZ2B block 50µM, ALOX12 inh inconclusive, G9a inh 7.9µM
COc1ccc(CN2CCCC(CO)(Cc3cccc(Cl)c3)C2)cc1OC (stereo unspecified)	none
CN1CCC2(CC1)Oc1ccccc1C1CC(c3ccc4c(c3)OCCO4)=NN12 (stereo unspecified)	none (no result: JMJD2A Tudor, PLK1 PBD block, BAZ2B block, HP1b binding inh, G9a inh)
Cc1ccc(C)c2[nH]c(=O)c(C(c3nnnn3C3CCCC3)N3CCOCC3)cc12 (stereo unspecified)	none
Clc1cc(Cl)cc(CN2CCSCC2)c1	none (no result: G9a inh)
O=C(NCc1cccc(F)c1)N1CCC(OC2CCN(Cc3ccccc3)CC2)CC1	none (no result: JMJD2A Tudor, PLK1 PBD block, BAZ2B block, HP1b binding inh, G9a inh)
CCCCn1c2ccccc2c2nnc(SCC(=O)NC3=NN=C(c4ccccc4)CS3)nc21	G9a inh 28µM (no result: JMJD2A Tudor, PLK1 PBD block, HP1b binding inh)
O=C(CSc1nnc(-c2cccnc2)s1)Nc1ccc(C(=O)O)cc1	G9a inh 14µM
O=C(CNS(=O)(=O)c1cccs1)N1CCN(c2ccccn2)CC1	none
